According to the supplement of paper PMC10338343:
± gives the standard deviation.

Legend:
[1] = test system: MILI (PIWIL2) piRISC loaded with piRNA #1 (26 nt); assay: pre-steady-state target cleavage rate (min^-1); guide: piRNA #1 5'p-UGAGGUAGUAGGUUGUAUAGUAUCCA; higher = faster piRNA-guided slicing of the target; conditions: auxiliary factor: 500 nM mouse GTSF1
Outline: (§1)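 A transcribed, DNA-blocked target RNA library (0.1 nM) and 1 nM active affinity-purified piRISC bearing one synthetic guide were incubated in HEPES–potassium acetate buffer at 33 °C for 0–8 or 0–960 min, either with or without 500 nM GTSF1 partner protein. Uncleaved targets were sequenced, normalised to depth and to weakly complementary targets, and pooled over three trials, with k3 capped at 0.0001 min^-1. The pre-steady-state cleavage rate was derived with a burst-and-steady-state fit.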

[2] = test system: EfPiwi piRISC loaded with piRNA #1 (26 nt); assay: pre-steady-state target cleavage rate (min^-1); auxiliary factor: 500 nM Ephydatia muelleri Gtsf1; guide: piRNA #1 5'p-UGAGGUAGUAGGUUGUAUAGUAUCCA; MIWI and MILI are mouse PIWI proteins and EfPiwi is from a freshwater sponge; tags in brackets are library labels; higher = faster piRNA-guided slicing of the target
Outline: as §1

Sequence	pre-steady-state target cleavage rate [1]	pre-steady-state target cleavage rate [2]
GGAGACGAUACUAUACAACCAACUUCCUCA	0.00374 ± 0.0027	0.00381 ± 0.0022
GGAGACGAUAGUAUACAACCUAGUACCUCA	0.0719 ± 0.011	0.00201 ± 0.0013
GGAGACCUUACUAUACAACGUACUACCUCA	0.0177 ± 0.0026	0.00318 ± 0.0019
GGAGACCAUACAUUACAACCUACUACCUCA	0.0869 ± 0.014	0.0108 ± 0.0045
GGAGAGGAUACUAUAGCAACCUACUACCUCA	0.129 ± 0.012	0.0429 ± 0.019
GGAGAGCAUAGUAUACAACCUACUACCUCA	0.0921 ± 0.0087	0.0077 ± 0.0045
GGAGACCUAACUAUACAACCUACCACCUCA	0.0488 ± 0.014	0.00588 ± 0.0042
GGAGUGGAUUCUAUACAUCCUACUACCUCA	0.299 ± 0.013	0.00479 ± 0.0026
GGAGAGGAUACUAUUCAACCAACUACCUCA	0.00614 ± 0.0021	0.00354 ± 0.0021
GGAGUGGAUACUAUACAAGGUACUACCUCA	0.0661 ± 0.0076	0.00342 ± 0.0019
GGAGUGGUUACUAUACAACCUACUACCUGA	0.0722 ± 0.01	0.00386 ± 0.0014
GGAGAGGAUACUAUACAAGCUACUAGCUCA	0.0601 ± 0.013	0.00266 ± 0.0018
GGAGACCUAUCAUUACAACCUACUACCUCA	0.0146 ± 0.0049	0.00563 ± 0.0035
GGAGACCAUACUAUUCAAGCUACUACCUCA	0.182 ± 0.016	0.00339 ± 0.0032
GGAGAGGAUACUAUACUACCUACUUCCUCA	0.0617 ± 0.016	0.00269 ± 0.002
GGAGUGGAUAGUAUACAACGUACUACCUCA	0.0168 ± 0.0038	0.00231 ± 0.0021
GGAGUGGAUACUAUACAACCUACUACCUCA [g2:g26:cont:t1A]	0.2 ± 0.011	0.176 ± 0.056
GGAGACCAUACUAUACAACGUACUACCUCA	0.0191 ± 0.0046	0.00482 ± 0.0015
GGAGACCUUACUUAUACAACCUACUACCUCA	0.0994 ± 0.014	0.00736 ± 0.0041
GGAGAGAAUACUAUACAACCUACUACCUCA	0.177 ± 0.01	0.0106 ± 0.0053
GGAGAGGAUACUAUACAACAUACUACCUCA	0.0488 ± 0.0058	0.0063 ± 0.0023
GGAGACGUUACAAUACAACCUACUACCUCA	0.163 ± 0.015	0.0105 ± 0.0045
GGAGACGAUACUAACAACCUACUACCUCA	0.173 ± 0.012	0.00704 ± 0.0045
GGAGUGGAUACUAUACAACCUACACCUCA	0.00292 ± 0.0021	0.00338 ± 0.0018
GGAGUGGAUACUAUACAAACUACUACCUCA	0.195 ± 0.015	0.0127 ± 0.0051
GGAGAGGUUACUAUACAAGCUACUACCUCA	0.0739 ± 0.012	0.0046 ± 0.0021
GGAGUGCAUACUAUACAACCUACUACGUCA	0.0632 ± 0.0079	0.00318 ± 0.0018
GGAGUGGAUACUAUCACAACCUACUACCUCA	0.199 ± 0.013	0.0265 ± 0.011
GGAGAGGAUUCUAUACAACCAACUACCUCA	0.00507 ± 0.0028	0.00361 ± 0.0027
GGAGAGGAUACUAUACUACCUACUACCUCA	0.173 ± 0.011	0.00925 ± 0.0043
